Screens (PubChem BioAssay)
This is a sample that favours compounds with a hit; in the whole collection about 3.5% have one here.
Anthrax LF inh2: anthrax lethal factor protease inhibition | actives 0.12% (n = 360,000) | inhibition, % at 10 µM | multiplex microsphere protease cleavage assay, LF | P15917; in the data active = inhibition above about 30%; inconclusive = no clear call, values can overlap the other calls; also: plate controls were buffer without enzyme for full effect and enzyme alone for no effect
Target sequence (P15917 whole entry, looked up): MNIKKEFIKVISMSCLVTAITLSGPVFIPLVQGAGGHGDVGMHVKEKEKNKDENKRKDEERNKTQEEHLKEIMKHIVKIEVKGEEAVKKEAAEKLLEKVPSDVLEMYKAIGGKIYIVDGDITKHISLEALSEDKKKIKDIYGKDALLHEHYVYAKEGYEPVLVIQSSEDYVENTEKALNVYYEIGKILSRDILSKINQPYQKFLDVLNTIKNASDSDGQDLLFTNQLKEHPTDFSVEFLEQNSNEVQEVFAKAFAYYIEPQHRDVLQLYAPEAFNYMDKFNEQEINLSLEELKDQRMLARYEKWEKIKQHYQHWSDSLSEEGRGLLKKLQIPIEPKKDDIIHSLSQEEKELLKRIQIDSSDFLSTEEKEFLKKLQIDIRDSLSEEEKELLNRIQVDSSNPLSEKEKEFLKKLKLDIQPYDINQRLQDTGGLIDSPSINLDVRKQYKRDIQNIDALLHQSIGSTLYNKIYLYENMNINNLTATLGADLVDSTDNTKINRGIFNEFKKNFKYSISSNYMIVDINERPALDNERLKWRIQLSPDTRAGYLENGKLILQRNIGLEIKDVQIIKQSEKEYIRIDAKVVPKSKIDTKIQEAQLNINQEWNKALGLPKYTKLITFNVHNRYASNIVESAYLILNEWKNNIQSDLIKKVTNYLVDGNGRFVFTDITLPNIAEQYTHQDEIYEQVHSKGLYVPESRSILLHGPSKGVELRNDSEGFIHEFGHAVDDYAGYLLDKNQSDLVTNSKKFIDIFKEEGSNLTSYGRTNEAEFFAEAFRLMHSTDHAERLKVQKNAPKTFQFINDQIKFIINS
BoNT-F LC inh: blocks Botulinum neurotoxin F light chain protease; actives 0.22% (n = 360,000); AID 588497; Multiplex microsphere protease cleavage assay, flow cytometry; inhibition, % at 10 µM; in the data active = inhibition above about 35%, passing the limit was not always enough; inconclusive = no clear call, values can overlap the other calls; also: plate controls were buffer without enzyme for full effect and enzyme alone for no effect
BoNT-A LC inh2: BoNT A light chain protease inhibition | multiplex microsphere protease substrate cleavage, flow cytometry | inhibition, % at 10 µM | actives 0.17% (n = 360,000); in the data active = inhibition above about 30%; inconclusive = no clear call, values can overlap the other calls; also: plate controls were buffer without enzyme for full effect and enzyme alone for no effect
Autofluor counter: flagged as autofluorescent in microsphere protease counterscreen; actives 3.1% (n = 360,000); compound autofluorescence counterscreen, microsphere flow cytometry; hits give high values; AID 624483; fluorescence intensity (no concentration beside the values); in the data active = fluorescence intensity above about 16000; inconclusive = no clear call, values can overlap the other calls
BoNTA LC inh 1: blocks botulinum neurotoxin A light chain protease; shares compounds with BoNT-F LC inh; inhibition, % at 10 µM; multiplex microsphere protease assay, flow cytometry; actives 3% (n = 720); in the data active = inhibition above about 32%
BoNTF LC inh 1: inhibitors of Botulinum neurotoxin F light chain protease | shares compounds with BoNT-F LC inh | multiplex microsphere protease cleavage assay, flow cytometry | inhibition, % at 10 µM | 720 tested, under 10 active
Anthrax LF CP1: blocks anthrax lethal factor protease | shares compounds with BoNT-F LC inh | multiplex microsphere protease cleavage assay, LF | inhibition, % at 10 µM | 720 tested, under 10 active
* marks the source's active call; other numbers are inactive results; ? = inconclusive; nt = not tested or not shown. Unless noted, no rule for the calls is given here.

SMILES	Anthrax LF inh2	BoNT-F LC inh	BoNT-A LC inh2	Autofluor counter	BoNTA LC inh 1	BoNTF LC inh 1	Anthrax LF CP1
CCS(=O)(=O)N1N=C(c2cccc(NS(C)(=O)=O)c2)CC1c1ccccc1 (stereo unspecified)	43.6*	29.7	94.3*	25649*	-5.7	nt	-7.7
COc1ccc(-n2c(C)nc(N)c2C(=O)c2ccccc2)cc1	56.3*	?	-5.3	4994	-0.6	-1.9	2.8
Cc1cc(C)c(NC(=O)C2CCCO2)c(C)c1NC(=O)C1CCCO1 (stereo unspecified)	-6.6	38.4*	-1.6	2848	0.3	-3.6	-5.8
CN(C)c1ccc(NC(=O)CN2C(=O)c3ccccc3C2=O)cc1	5.1	39.1*	-2.8	4403	nt	nt	nt
CSc1cnc2c(N)nc(N(C)C)nc2n1	3.6	48.9*	5.8	2866	-1.3	-1.1	-1.9
COc1cc(CN2C[C@@H](CO)O[C@@H](n3cnc4c(NCCCO)ncnc43)C2)cc(OC)c1OC	1.7	1.8	-0.1	3698	nt	nt	nt
Cc1ccc(C(=O)Nc2ccc(S(=O)(=O)N3CCc4ccccc4C3)cc2)o1	-2.8	36.5*	3.7	8089	1.2	-2.2	-0.6
CCOC(=O)C1CCCN(Cc2cc(Br)ccc2OC)C1 (stereo unspecified)	2.6	4.2	0.5	8933	nt	nt	nt
Cc1cc(C)n(-c2nnc(NC34CC5CC(CC(C5)C3)C4)nn2)n1	20.0	10.6	51.7*	2849	15.7	-5.5	21.0
CCCNC(=O)C1(C)CCCN(Cc2ccccc2F)C1 (stereo unspecified)	-7.9	4.2	-0.2	3684	nt	nt	nt
CCN(c1ccccc1)S(=O)(=O)c1ccc(C(=O)N2CCN(c3ccccc3F)CC2)cc1	-0.2	-4.9	0.1	3893	nt	nt	nt
COC(=O)Cc1ccc(NC(=S)N2CCN(c3ccccn3)CC2)cc1	64.0*	-13.0	178.2*	2756	0.0	-0.7	-2.8
N#Cc1ccccc1NC(=O)c1ccccc1OCC(=O)Nc1ccc2c(c1)oc1ccccc12	-0.8	-0.5	-0.3	11270	nt	nt	nt
CC(C)Oc1ccc(C(=O)CCN2CCOCC2)cc1	-0.2	-8.3	0.6	4370	-1.0	-6.2	-0.1
Cc1cc(NCCN2CCOCC2)n2nc(C)c(-c3ccccc3)c2n1	-3.9	-27.5	-0.1	4901	nt	nt	nt
CCN(CC)c1ccc(N=C2C=CC(=O)C=C2NC(C)=O)cc1	-7.9	-27.3	-0.4	3544	nt	nt	nt
O=S(=O)(c1cccc(S(=O)(=O)N2CCCC2)c1)c1cccc(S(=O)(=O)N2CCCC2)c1	-2.8	-3.6	?	21252*	nt	nt	nt
CC(C)NC(=O)N(C)C[C@H]1Oc2ccc(NC(=O)NC3CCCCC3)cc2C(=O)N([C@H](C)CO)C[C@@H]1C	-0.2	-5.3	0.0	4141	nt	nt	nt
Cc1ccc(N(c2ncnc(N)c2[N+](=O)[O-])C2CCCCC2)cc1	0.1	0.9	-0.1	23258*	nt	nt	nt
CCc1ccc(N2C(=O)Cc3c2nc(N)c(C#N)c3N)cc1	-0.2	5.2	?	21928*	nt	nt	nt
COc1ccc([C@@H]2Sc3cc(OC)ccc3N(CCN(C(C)C)C(C)C)C(=O)[C@H]2OC(C)=O)cc1	-3.7	5.3	3.4	20962*	nt	nt	nt
O=C(CCN1CCOCC1)c1ccc(Cl)cc1	-2.5	41.6*	4.6	3570	-0.2	-1.3	2.3
COc1ccc(-c2cnc3n2CCCCC3)cc1	9.4	41.6*	5.4	3877	-1.3	-1.4	0.9
CC(C)(C)NC(=O)CN(Cc1cccs1)C(=O)CN1C(=O)C(=O)c2ccccc21	-3.6	5.1	0.5	3311	nt	nt	nt
CN(C)S(=O)(=O)c1cc(C(=O)NCCCn2ccc3ccccc32)ccc1Cl	12.5	-27.3	6.1	4171	0.1	-2.7	1.6
SMILES	Anthrax LF inh2	BoNT-F LC inh	BoNT-A LC inh2	Autofluor counter	BoNTA LC inh 1	BoNTF LC inh 1	Anthrax LF CP1
CCCc1[nH]nc2c1C(c1ccc(OC(=O)N3CCOCC3)cc1)C(C#N)=C(N)O2 (stereo unspecified)	0.3	-8.8	-1.3	9715	nt	nt	nt
Cc1cc(N2CCCCCC2)nc2ccc(F)cc12	-36.7	-147.1	-20.5	19022*	nt	nt	nt
O=C(Nc1ccc2nc(-c3cccs3)c(-c3cccs3)nc2c1)NC1CC1	54.5*	36.2*	83.4*	6638	49.9*	-0.7	31.3*
N#Cc1nc(Cc2cccc3ccccc23)oc1NCCN1CCCCC1	-1.5	4.3	0.7	10642	nt	nt	nt
CCN(CC)C(=O)C1=C(C)N(CCCN2CCCC2=O)C(=O)C(CC(=O)NC2CCCCC2)C1 (stereo unspecified)	-6.1	-5.6	-0.7	2874	nt	nt	nt
Cc1ccc2nc(-c3ccccc3)c(Cc3ccccc3C(F)(F)F)n2c1	10.7	-0.2	0.9	6335	nt	nt	nt
COC(=O)c1ccc(N2CCC(c3cc(-c4ccc(OC)cc4)n[nH]3)CC2)c([N+](=O)[O-])c1	-5.2	-5.7	-1.8	23463*	nt	nt	nt
